The source of these data is PubChem BioAssay.

Structures are written as SMILES. Inconclusive results are not listed. The source made the active and inactive calls.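 How the source made its calls, unless noted: active means viability loss from added drug above about 55%, and viability with drug at most 40%, in both replicates (limit read from the data, passing the limit was not always enough); inconclusive means both conditions met in only one replicate; inactive means neither replicate meets both conditions.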

Test [1] can be described thus: SK-BR-3 cell growth inhibitors, pilot screen, 24 h, human (AID 572;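 active means viability at or below 10% of carrier control in both of two separate runs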;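 further: compound exposure lasted between 18 and 24 h rather than exactly 24 h; 100% = carrier-treated control wells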). The note with it: SK-BR-3 viability, CellTiter-Glo luminescence, at 10 µM, stronger effect = lower value. (In general: Cellular ATP, detected with luciferase, serves as a proxy for viable cell number.)
The nature of test [2]: HUVEC growth inhibition – cell-based, human, primary screen (AID 575;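 active means viability at or below 30% in both replicate assays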;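 further: 100% = median of untreated cell wells with 0.1% DMSO on each plate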). The note with it: HUVEC proliferation, CellTiter-Glo luminescence, 72 h; at 10 µM; stronger effect = lower value.
A short description of test [3]: growth inhibitors of H69AR lung tumor, primary screen, human, duplicate replicates (AID 580;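 active means viability at or under a set limit in both replicates, limit being median viability minus 3 SD, cut at about 48% in these data, passing the limit was not always enough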;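 further: 100% = mean luminescence of untreated wells and 0% = no signal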). The note with it: H69AR lung tumor cells viability, ATP luminescence, 72 h; at 10 µM; stronger effect = lower value.
Test [4] in a line: reversal of MRP1-mediated doxorubicin resistance, pilot screen, H69AR cells, doxorubicin co-treatment (AID 601). The note with it: CellTiter-Glo, 72 h, at 10 µM; for differential viability (reversal): stronger effect = higher value.
Test [5] in a line: 384-well plate pilot, post-Golgi transport modulator project, inhibition of yeast transport mutant growth (AID 636; in the data active means inhibition above about 31%). The note with it: absorbance 615 nm, about 18 h, stronger effect = higher value.
A short description of test [6]: growth suppression of yeast trafficking mutant, preliminary HTS, modulators of trafficking downstream of Golgi apparatus project, 1536-format plate, OD 615 nm (AID 637; in the data active means inhibition above about 30%). The note with it: yeast transport mutant growth, absorbance 615 nm, 18 h; stronger effect = higher value.
Test [7] in a line: OD615 S. cerevisiae growth inhibition, permissive medium, pilot counter-assay, permissive growth control for S. cerevisiae lifespan shortening project (AID 705;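 active means growth inhibition above 25% in both replicates, a cutoff set 3 SD above the mean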). The note with it: OD615, 24 h, at 10 µM, stronger effect = higher value.
Test [8] in a line: Restrictive medium S. cerevisiae growth inhibition, OD615, pilot screen of yeast lifespan reduction project, restrictive growth control (AID 706;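 active means growth inhibition above a set limit, 3 SD over mean compound inhibition, in both replicates, cut at about 43% in these data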;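 further: modified DeaD lifespan yeast strain shifted to restrictive glucose medium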). The note with it: OD615, 48 h, at 10 µM, stronger effect = higher value.
Test [9] can be described thus: viability gain of MRP-1-high H69AR cells under doxorubicin, pilot screen, MRP-1 activator project, CellTiter-Glo, duplicate (AID 807;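 active means viability increase at or above a cutoff of the median across tested compounds plus 3 SD, cut at about 8.5% in these data, passing the limit was not always enough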;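 further: compound pretreatment 18-22 h then 72 h combined with doxorubicin; 0% = doxorubicin alone and 100% = vehicle without doxorubicin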). The note with it: H69AR viability with doxorubicin, CellTiter-Glo luminescence; at 10 µM; stronger effect = higher value.
A short description of test [10]: growth suppression of beta-catenin knockout HCT116, pilot screen, human colon tumor cells (AID 823;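 active means cell viability at or below a set limit in both duplicate runs, the limit being the all-compound median minus 4 SD, cut at about 23% in these data, passing the limit was not always enough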;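 further: 0% = wells killed by 20 µM Hyamine and 100% = untreated DMSO cell wells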). The note with it: CellTiter-Glo, 60 h, at 10 µM, stronger effect = lower value.
Test [11] in a line: growth suppression of PTEN-deleted HCT116, pilot screen, cell-based, HCT116 clonal line, CellTiter-Glo (AID 824;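 active means viability at or below 27.92% in each of two runs, the all-compound median minus 4 SD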;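 further: 0% = 20 µM Hyamine control and 100% = vehicle cell control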). The note with it: 60 h, at 10 µM, stronger effect = lower value.
Test [12] is described as follows: inhibitors of the yeast RAM network, pilot screen, dse1pr::URA3 reporter, 5-FOA selection (AID 869;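 active means inhibition over a set limit, the all-compound mean plus 3 SD, in both replicate runs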;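 further: 0% = DMSO wells with no growth and 100% = 10 µM 1-NA-PP1 with full growth; RAM network block rescues cells from 5-FOA so hits raise OD615 growth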). The note with it: S. cerevisiae dse1pr::URA3 5-FOA growth, OD615, 2 d; at 10 µM; stronger effect = higher value; strain carries analog-sensitive mutant Cbk1 kinase.
The nature of test [13]: RAM signaling pathway blockade in yeast – S. cerevisiae, Pdr1DBD-CYC8 efflux-inhibited sensitized strain, primary screen (AID 1298;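 active means RAM network inhibition above 8.4% in each of two replicates, 3 SD over the compound average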;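 further: 0% = DMSO untreated cells without growth and 100% = 10 µM 1-NA-PP1 full growth; higher means more yeast growth rescued from 5-FOA killing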). The note with it: S. cerevisiae cbk1-as DSE1-URA3 strain, 5-FOA growth OD615, 2 d; at 50 µM; stronger effect = higher value.
The mark [14] stands for this setting: H69AR cells + 2 uM doxorubicin, measured here: viability with 2 uM doxorubicin, stronger effect = lower value.
Setting [15] is: H69AR cells, compound alone cytotoxicity.

Broadly, the viability is a read-out of living cells in per cent, often relative to untreated cells. The inhibition is the drop in the measured response relative to a control, in per cent. For `COCCN1C=C(C(=O)OC)C(c2cc3c(cc2Br)OCO3)C(C(=O)OC)=C1`, the viability was 97% (inactive) in [1]; 89.2% (inactive) in test [2]; 84.5% (inactive) in test [3]; 81.2% in test [4] (setting [14]); 84.5% in [4] (setting [15]); 58.3% (inactive) in test [10]. Further, in test [11], the viability was 58.6% (inactive). Moreover, in test [4] (H69AR cells + 2 uM doxorubicin), the differential viability (reversal) is 3.38% (inactive). Also, the inhibition was -4.13% (inactive) in [5], -1.09% (inactive) in [6] and 0.41% (inactive) in test [12]. For the same compound, the growth inhibition was -12.8% (inactive) in test [7] and -14.6% (inactive) in test [8]. Further, the viability increase in [9] is -1.16% (inactive). For the same compound, the RAM network inhibition in test [13] is 0.62% (inactive).

Take `CC(=O)Nc1nnc(SCC(=O)NCC2CCCO2)s1` (centres undefined): the viability is 70% (inactive) in [1]; 105% (inactive) in test [2]; 96.3% (inactive) in [3]; 92.7% in [4] (setting [14]); 96.3% in [4] (setting [15]); 100% (inactive) in test [10]. The viability in test [11] is 88.6% (inactive). In addition, the differential viability (reversal) in test [4] (H69AR cells + 2 uM doxorubicin) is 3.56% (inactive). The inhibition in test [5] was 0.27% (inactive); in [6], 7.64% (inactive); in test [12], 0.925% (inactive). Moreover, the values for the growth inhibition in [7] and in test [8] were -2.62% (inactive) and 2.21% (inactive), respectively. In addition, the viability increase in [9] is -1.36% (inactive). In addition, the RAM network inhibition in [13] was -0.72% (inactive).

`Cc1oc(-c2cccc(Cl)c2)nc1CN1CCC(C(=O)N2CCN(c3ccccc3F)CC2)CC1`: the viability was 73% (inactive) in [1]; 4.6% (active) in [2]; 32.3% (active) in [3]; 57% in test [4] (setting [14]); 32.3% in test [4] (setting [15]); 17.2% (active) in test [10]. Also, the viability in test [11] was 10.2% (active). For the same compound, in test [4] (H69AR cells + 2 uM doxorubicin), the differential viability (reversal) was -24.7% (inactive). The inhibition was -1.6% (inactive) in test [5], -3.28% (inactive) in [6] and 1.05% (inactive) in test [12]. The figures for the growth inhibition in test [7] and in test [8] were 0.125% (inactive) and 1.06% (inactive), respectively. Moreover, the viability increase in [9] was -7.78% (inactive). Further, the RAM network inhibition in test [13] was 6.04% (inactive).

As for `COc1ccccc1N1CCN(C(=O)C2CCN(S(=O)(=O)c3ccc(F)cc3)CC2)CC1`, the viability in test [1] was 73% (inactive); in test [2], 70.8% (inactive); in test [3] it was 87.5% (inactive); in test [4] (setting [14]), 80.8%; in test [4] (setting [15]) it was 87.5%; in [10] it was 81.2% (inactive). For the same compound, the viability in [11] was 84% (inactive). For the same compound, in test [4] (H69AR cells + 2 uM doxorubicin), the differential viability (reversal) was 6.62% (inactive). In addition, the inhibition in test [5] was -0.27% (inactive); in [6] it was 8.55% (inactive); in test [12], 1.03% (inactive). The growth inhibition was -13.6% (inactive) in [7] and -1.89% (inactive) in test [8]. The viability increase in test [9] was -0.47% (inactive). Moreover, the RAM network inhibition in test [13] was 4.6% (inactive).

As to `Cn1c(=O)c2c(nc(CN3CCc4ccccc4C3)n2Cc2cccc(Cl)c2)n(C)c1=O`, the viability is 95% (inactive) in test [1]; 45.5% (inactive) in test [2]; 31.2% (active) in test [3]; 18.5% in test [4] (setting [14]); 31.2% in test [4] (setting [15]); 42.6% (inactive) in [10]. The viability in test [11] was 47.6% (inactive). The differential viability (reversal) in test [4] (H69AR cells + 2 uM doxorubicin) is 12.7% (inactive). Further, the inhibition is -3.2% (inactive) in test [5], -1.33% (inactive) in test [6] and -0.785% (inactive) in test [12]. Moreover, the results for the growth inhibition in test [7] and in [8] were -8.07% (inactive) and -5.74% (inactive), respectively. Besides, the viability increase in test [9] was -7.3% (inactive). Further, in test [13], the RAM network inhibition is 4.55% (inactive).

In the case of `O=C(Nc1ccc2c(c1)OCCO2)C1CCN(C(=O)c2ccc(F)cc2)CC1`, the viability is 90% (inactive) in [1]; 94.9% (inactive) in [2]; 92.5% (inactive) in test [3]; 86.8% in test [4] (setting [14]); 92.5% in test [4] (setting [15]); 92.3% (inactive) in [10]. Also, in test [11], the viability is 93% (inactive). Moreover, in test [4] (H69AR cells + 2 uM doxorubicin), the differential viability (reversal) is 5.68% (inactive). Further, the results for the inhibition in test [5], in [6] and in [12] were -4.53% (inactive), -4.55% (inactive) and 0.685% (inactive), respectively. Moreover, the growth inhibition in test [7] was -9.55% (inactive); in test [8], -4.03% (inactive). Also, the viability increase in test [9] was -3.11% (inactive). Moreover, in test [13], the RAM network inhibition was 6.28% (inactive).

On to `Cc1cc(C)nc(SCc2ccc3nonc3c2)n1`, for which the viability was 99% (inactive) in test [1]; 89.9% (inactive) in test [2]; 89.2% (inactive) in test [3]; 73.5% in test [4] (setting [14]); 89.2% in [4] (setting [15]); 96.3% (inactive) in test [10]. For the same compound, the viability in test [11] is 98% (inactive). For the same compound, the differential viability (reversal) in test [4] (H69AR cells + 2 uM doxorubicin) is 15.7% (inactive). Moreover, the figures for the inhibition in [5], in [6] and in [12] were -6.53% (inactive), -0.18% (inactive) and 0.535% (inactive), respectively. Moreover, the growth inhibition in [7] is -9.08% (inactive); in test [8], -6.27% (inactive). Besides, the viability increase in [9] was -0.41% (inactive). For the same compound, the RAM network inhibition in test [13] was 3.64% (inactive).

Consider `Cc1onc(-c2ccccc2)c1C(=O)NCc1cccnc1`, for which the viability in [1] is 102% (inactive); in [2], 100% (inactive); in test [3], 99.4% (inactive); in test [4] (setting [14]), 89.7%; in [4] (setting [15]), 99.4%; in test [10], 98.2% (inactive). For the same compound, in test [11], the viability was 95.8% (inactive). Besides, in test [4] (H69AR cells + 2 uM doxorubicin), the differential viability (reversal) is 9.66% (inactive). For the same compound, the inhibition in [5] was -3.33% (inactive); in [6] it was 3.09% (inactive); in test [12] it was 2.08% (inactive). For the same compound, the growth inhibition in test [7] was -14% (inactive); in test [8], -11.6% (inactive). Besides, the viability increase in [9] is -1.32% (inactive). The RAM network inhibition in [13] is 1.71% (inactive).

`O=C(CCCn1c(=O)[nH]c2ccsc2c1=O)N1CCN(c2ccccn2)CC1`: the viability in test [1] is 89% (inactive); in test [2], 99.5% (inactive); in [3], 101% (inactive); in test [4] (setting [14]) it was 94.5%; in test [4] (setting [15]), 101%; in test [10] it was 100% (inactive). Besides, the differential viability (reversal) in test [4] (H69AR cells + 2 uM doxorubicin) is 6.23% (inactive). The inhibition in [5] was -6.4% (inactive); in test [6] it was -0.18% (inactive); in [12], 2.25% (inactive). In addition, the values for the growth inhibition in test [7] and in [8] were -0.715% (inactive) and 2.48% (inactive), respectively. The viability increase in test [9] was -4.76% (inactive). Further, the RAM network inhibition in test [13] is 4.21% (inactive).

Regarding `Cc1cc(C)n2c(SCC(=O)Nc3cc(C)on3)nnc2n1`, the viability in test [1] was 91.5% (inactive); in test [2] it was 104% (inactive); in test [3] it was 101% (inactive); in [4] (setting [14]), 79.2%; in [4] (setting [15]) it was 101%; in test [10] it was 102% (inactive). In addition, the viability in [11] was 97.2% (inactive). Further, the differential viability (reversal) in [4] (H69AR cells + 2 uM doxorubicin) is 21.3% (inactive). Also, the figures for the inhibition in test [5], in test [6] and in test [12] were -4.19% (inactive), 5.71% (inactive) and 1.88% (inactive), respectively. The growth inhibition in [7] was -7.78% (inactive); in test [8], -16.6% (inactive). For the same compound, the viability increase in [9] is 1.73% (inactive). In addition, the RAM network inhibition in test [13] is 3.63% (inactive).
